Experimental data reported in PubChem BioAssay AID800 (PCMD, 2007).
Screen size: about 220,000 compounds; about 650 (0.3%) were called active. What follows is part of a selection rich in actives, with near analogues and random picks from the rest. Values without a mark were called inactive. No stated cut-off is given here; in the data, active means inhibition above about 40%; inactive means the rest.

Molecular target: Coagulation factor XII (Homo sapiens) (UniProt P00748)
Experiment: human FXIIa protease inhibitors, primary screen, biochemical, 1536-well (AID 800);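 further: 0% = enzyme with no compound and 100% = blank without enzyme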
Settings: purified FXIIa, Boc-QGR-AMC fluorogenic substrate, 2 h; at 5 µM; stronger effect = higher value

Chain of Coagulation factor XII (Homo sapiens) (P00748 20-372 limits assumed): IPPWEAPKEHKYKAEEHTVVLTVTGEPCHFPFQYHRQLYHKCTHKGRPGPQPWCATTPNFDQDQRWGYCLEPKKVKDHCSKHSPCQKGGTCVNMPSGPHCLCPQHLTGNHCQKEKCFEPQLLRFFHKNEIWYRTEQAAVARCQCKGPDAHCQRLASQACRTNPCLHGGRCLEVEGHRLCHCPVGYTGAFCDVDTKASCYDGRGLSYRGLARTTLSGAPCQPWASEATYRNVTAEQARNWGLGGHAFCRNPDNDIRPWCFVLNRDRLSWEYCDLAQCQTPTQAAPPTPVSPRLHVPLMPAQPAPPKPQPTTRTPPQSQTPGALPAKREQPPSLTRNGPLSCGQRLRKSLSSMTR
Chain of Coagulation factor XII (Homo sapiens) (P00748 373-615 limits assumed): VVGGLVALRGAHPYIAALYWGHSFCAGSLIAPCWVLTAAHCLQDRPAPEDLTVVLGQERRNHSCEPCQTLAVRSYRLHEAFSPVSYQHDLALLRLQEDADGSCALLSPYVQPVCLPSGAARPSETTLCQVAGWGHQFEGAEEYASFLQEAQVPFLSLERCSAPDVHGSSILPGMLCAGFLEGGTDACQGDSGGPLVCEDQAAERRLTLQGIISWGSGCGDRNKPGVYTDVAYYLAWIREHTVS

Row | Structure (SMILES) | inhibition
1 | CN(C)/C=C1/C(=O)Nc2ccccc21 | 8.66%
2 | CN=C1C=C/C(=N/N=c2\ccn(O)cc2C)C=C1C | 12.1%
3 | CSc1nnc(SCc2nc3sc(C(=O)O)c(C)c3c(=O)[nH]2)s1 | 10.1%
4 | CC(C)(C)CN1C(=O)C(=O)NC[C@H]1Cc1cccc2ccccc12 | 4.1%
5 | O=C(O)CCn1c(O)c(C=C2N=c3ccccc3=N2)sc1=S | 12.8%
6 | COc1cc(OC)c2ccc(=O)oc2c1C(CCN1CCN(c2ccccc2)CC1)c1ccc2c(c1)OCO2 (centres undefined) | 7.95%
7 | COc1cccc(NC(=O)CS(=O)(=O)c2cn(CC(=O)N3CCOCC3)c3ccccc23)c1 | 2.47%
8 | CCOc1c(Nc2cccc(Cl)c2)c(=O)c1=O | 8.16%
9 | CN(C)C(=O)c1coc2nc3ccccc3nc12 | 7.55%
10 | O=C(Nc1cccc(S(=O)(=O)NC2=NCCC2)c1)C1CCCCC1 | 14.4%
11 | CC(C)=CCc1c(O)c(CC=C(C)C)c2occ(-c3ccc(O)cc3)c(=O)c2c1O | 7.17%
12 | CCOC(=O)c1c(NC(=O)c2ccc(Br)o2)sc2c1CCCC2 | 44% (active)
13 | CCc1cccc(CC)c1NC(=S)Nc1ccc2cn[nH]c2c1 | 10%
14 | CCCC[C@@H]1CN=C(N)N1CCc1cc(C(F)(F)F)cc(C(F)(F)F)c1 | 2.17%
15 | Cc1ccccc1NC(=O)Nc1ccccc1N1CCCCC1 | 5.71%
16 | CCN1CC(CN(C)Cc2nc(-c3ccc(Cl)cc3)no2)CC1=O (centres undefined) | 7.51%
17 | Cc1cc(-n2cnc(-c3cn(C)nc3C)n2)no1 | 11.1%
18 | CCOC(=O)C(=CNNc1ccsc1C(=O)OC)C(=O)OCC | 8.52%
19 | CS(=O)(=O)c1ccc2nc(NC(=O)c3ccc(N4CCCC4=O)cc3)sc2c1 | 1.85%
20 | C[C@H](NC(=O)c1nc[nH]c1C(=O)N[C@@H](C)C(=O)OC(C)(C)C)C(=O)OC(C)(C)C | 12.4%

Row | Structure (SMILES) | inhibition
21 | O=C(Nc1ccc(F)cc1)c1cc2c(s1)CCCC2 | 8.77%
22 | Cc1ccc(NNC(=O)C2CCC2)cc1C | 10.5%
23 | CCN(CC(=O)Nc1ccc(S(=O)(=O)N2CCCC2)cc1)CC(=O)Nc1cccc(OC)c1 | 3.63%
24 | CCOCC(=O)Nc1sc2c(c1C(=O)OCC)CCCC2 | 5.03%
25 | O=C(NC1CCN(Cc2ccccc2)CC1)c1ccc(Oc2cc(Cl)cc(Cl)c2)o1 | 6.33%
26 | COc1ccc(C(CC(=O)N2CCN(c3ccccc3)CC2)c2c(O)cc(OC)cc2OC)cc1 (centres undefined) | 1.72%
27 | Nc1nnc(SCC(=O)NC2CCCc3ccccc32)s1 (centres undefined) | -2.74%
28 | O=C(NCc1ccc2c(c1)OCO2)c1sccc1Br | 8.69%
29 | NC(=O)C1=C[C@@H](c2csc3ccccc23)C[C@@H](OCc2ccc(CO)cc2)O1 | 5.57%
30 | COc1ccc(CN(C(=O)c2cccs2)c2nccs2)cc1OC | 14.5%
31 | CCNc1nc(Oc2ccc(C(=O)OC)cc2)nc(N2CCOCC2)n1 | 9.71%
32 | O=C(N/N=C/c1cccc2cccnc12)[C@H]1C[C@@H]1c1ccccc1 | 8.29%
33 | COc1ccccc1-c1c(C#N)c(N)nc2c1CCC2 | -2.02%
34 | NC(=O)c1nnsc1-c1ccc(-c2snnc2C(N)=O)cc1 | -1.04%
35 | O=C1CCC(=O)N(O)CCCCCNC(=O)CCC(=O)N(O)CCCCCNC(=O)CCC(=O)N(O)CCCCCN1 | 6.14%
36 | COc1ccc(CNC(=O)C2CC(c3ccc(C(F)(F)F)cc3)=NO2)cc1 (centres undefined) | 7.68%
37 | Brc1ccc(-c2nn[nH]n2)cc1 | 12.5%
38 | S=c1[nH]c2ccccc2c2ccccc12 | 2.88%
39 | C=CCC1(C#N)C(=S)NC(C)=C(C(=O)OCC)C1c1ccccc1 (centres undefined) | 6.96%
40 | CN(C)c1ccnc2sc3c(=O)n(Cc4ccccc4)cnc3c12 | 2.78%

Row | Structure (SMILES) | inhibition
41 | CC(C)C(=O)N1CCC2(CC1)Oc1ccc(F)cc1C(=O)C21CC(c2ccccc2)=NO1 (centres undefined) | 8.49%
42 | CN(c1ccc(OCC(=O)NC2=NCCS2)cc1)S(=O)(=O)c1ccc(F)cc1 | 7.4%
43 | O=C(O)C1=C[C@H](c2cccs2)C[C@H](OCCCCO)O1 | 7.11%
44 | Nc1nc(Sc2ncccc2[N+](=O)[O-])n[nH]1 | 7.38%
45 | O=c1[nH]nc(SCCS(=O)(=O)c2ccc(F)cc2)n1-c1ccccc1C(F)(F)F | 6.99%
46 | O=C(NNS(=O)(=O)c1ccccc1C(F)(F)F)c1cc2ncc(C(F)(F)F)cc2s1 | 9.81%
47 | COc1ccc(CN(Cc2ccc(OC)cc2)C(=O)c2cccs2)cc1 | 45.5% (active)
48 | CC(C)c1ccc(NC(=S)NC2CC3C=CC2C3)cc1 (centres undefined) | 3.63%
49 | Cc1ccc(-n2ncc3c(=O)[nH]cnc32)c(C)c1 | 54% (active)
50 | CCc1nnc(NC(=O)CCC(=O)NCc2ccccc2OC)s1 | 15%
51 | Cc1ccc(S(=O)(=O)NC(=O)N2CCCN(Cc3ccc(F)cc3)CC2)cc1 | 3.56%
52 | CCOC(=O)c1c(C)oc(C)c(C(=O)OCC)c1=O | 8.51%
53 | C=C1CCN([C@H](C(=O)NCc2cc(OC)c(OC)c(OC)c2)C(C)C)S(=O)(=O)c2ccccc21 | 4.35%
54 | Cc1nc(=O)c(-c2ccccc2)c(C)n1-c1ccc(Br)cc1 | 7.02%
55 | Cc1cc(N)n(-c2ccc(S(=O)(=O)N3CCCC3)cc2[N+](=O)[O-])n1 | 3.82%
56 | CCc1ccc(S(=O)(=O)NCC(O)COc2ccc(OC)cc2)cc1 (centres undefined) | 6.59%
57 | CCc1nnc(NC(=O)CCC(=O)O)s1 | 13.2%
58 | CCOc1cc(CO)ccc1OCC(=O)N1CCCCC1 | 52.6% (active)
59 | COC(=O)c1cc(S(=O)(=O)N2CCC(C(N)=O)CC2)oc1C | 1.7%
